Screening results (PubChem)
Mac1 fbg enh: CD11b/CD18-fibrinogen binding enhancement. P05107+P11215. K562 CD11b/CD18 adhesion to fibrinogen, ATPlite luminescence. activation, % at 10 µM. actives 0.07% (n = 93,000). AID 1499;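 active = 10 µM primary screen giving 50% or more activity, confirmed by 40% or more on retest at that dose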
CYP2C9 inhib: inhibitors of human CYP2C9; inhibition, % at 5 µM; CYP2C9 Supersomes, luciferin-H conversion, luminescence; actives 20% (n = 96,000); AID 777; P11712;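 active = blocking of liver enzyme CYP2C9 beyond about 50% at 5 µM, limit read from the data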
Target sequence (P11712 whole entry, looked up): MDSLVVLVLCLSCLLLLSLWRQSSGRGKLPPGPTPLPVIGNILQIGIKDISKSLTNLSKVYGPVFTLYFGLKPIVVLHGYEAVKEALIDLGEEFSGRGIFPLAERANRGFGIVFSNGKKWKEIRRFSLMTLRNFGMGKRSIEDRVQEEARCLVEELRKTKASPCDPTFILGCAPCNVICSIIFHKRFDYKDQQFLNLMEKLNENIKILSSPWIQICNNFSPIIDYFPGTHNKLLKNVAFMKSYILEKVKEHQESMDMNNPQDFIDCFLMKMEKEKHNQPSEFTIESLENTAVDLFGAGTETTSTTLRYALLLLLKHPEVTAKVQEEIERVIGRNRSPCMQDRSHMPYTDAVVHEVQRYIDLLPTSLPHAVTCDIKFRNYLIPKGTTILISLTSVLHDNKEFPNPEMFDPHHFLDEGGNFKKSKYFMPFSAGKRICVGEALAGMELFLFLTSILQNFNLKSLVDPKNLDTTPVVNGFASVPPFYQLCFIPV
CYP2C9 activ: CYP2C9 (human) activation. activation factor at 5 µM. actives 1.4% (n = 96,000). recombinant CYP2C9, luciferin-H conversion, luminescence; hits give high values; factor 1 = untreated enzyme, 0 = blocked;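 active = activation factor of 2 or more for CYP2C9 at a 5 µM dose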;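 also: 0 = sulfaphenazole-blocked wells and 1 = vehicle-only wells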
CYP2C19 act: activators of human cytochrome P450 2C19; recombinant CYP2C19, luciferin-H EGE luminescence; hits give high values; 0 = fully inhibited enzyme, 1 = untreated enzyme; activation factor at 5 µM; P33261; AID 1025; 96,000 tested, under 10 active;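 active = activation factor of at least 2 at 5 µM in the primary screen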;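 also: 0 = wells with 2.5 mM tranylcypromine and 1 = vehicle-only wells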
Mac1 fbg inh: blocks human CD11b/CD18 adhesion to fibrinogen; P05107+P11215; K562 CD11b/CD18 adhesion to fibrinogen, ATPlite luminescence; Mn2+ added to activate the integrin; inhibition, % at 10 µM; actives 0.54% (n = 93,000);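 active = primary inhibition of 50% or more at 10 µM, then 40% or more on retest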
CYP2C19 inh: blocks human cytochrome P450 2C19; inhibition, % at 5 µM; actives 21% (n = 96,000); CYP2C19 Supersomes, luciferin-H EGE luminescence, 30 min; P33261;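 active = CYP2C19 inhibition above a set limit at 5 µM in the primary screen, cut at about 50% in these data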;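 also: plate controls were negative control wells for no effect and 2.5 mM tranylcypromine positive control for full effect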
* = called active by the depositor. Hits are enriched below; roughly 28% of the tested compounds scored in any of these assays.

For O=C(NC1CCCC1)C(c1ccsc1)N(C(=O)Cc1cccs1)c1ccc(F)cc1 (centres undefined) the results were Mac1 fbg enh 38, CYP2C9 inhib 5, CYP2C9 activ 0.9, CYP2C19 act 0.9, Mac1 fbg inh -16 and CYP2C19 inh 14.
COc1ccc(C2CC(=O)C3=C(C2)NC(C)=C(C#N)C3c2ccc(N(C)C)cc2)cc1 (centres undefined) was read as Mac1 fbg enh -2, CYP2C9 inhib 87*, CYP2C9 activ 0.1, CYP2C19 act 0.4, Mac1 fbg inh 2 and CYP2C19 inh 64*.
For CCN(CC)c1ccc(/C=C(\C#N)C(=O)NCc2ccco2)cc1 the results were Mac1 fbg enh 2 and Mac1 fbg inh 27.
`O=S(=O)(c1ccccc1)c1nc(-c2ccccc2Cl)oc1NCCN1CCOCC1` gave Mac1 fbg enh 3, CYP2C9 inhib 77*, CYP2C9 activ 0.2, CYP2C19 act 0.6, Mac1 fbg inh -18 and CYP2C19 inh 36.
Screening COc1cc(CCN2C(=O)c3cccc4cccc(c34)C2=O)c(S(=O)(=O)N2CCC(C)CC2)cc1OC returned Mac1 fbg enh 48 and Mac1 fbg inh -12.
Screening N#C/C(=C(/O)COC(=O)CCCNC(=O)c1ccc(Cl)cc1)c1nc2ccccc2[nH]1 returned Mac1 fbg enh 6, CYP2C9 inhib 76*, CYP2C9 activ 0.2, CYP2C19 act 0.5, Mac1 fbg inh -13 and CYP2C19 inh 52*.
For Cc1oc2ccc(OCc3ccccc3F)cc2c1C(=O)O the results were Mac1 fbg enh -1, CYP2C9 inhib 40, CYP2C9 activ 0.6, CYP2C19 act 1, Mac1 fbg inh 5 and CYP2C19 inh 3.
Screening CCCc1ccc(C(=O)N2CCN(c3ccccc3OCC)CC2)cc1 returned Mac1 fbg enh 0, CYP2C9 inhib 76*, CYP2C9 activ 0.2, CYP2C19 act 0.1, Mac1 fbg inh -8 and CYP2C19 inh 88*.
CCOc1ccc(N2C(=O)CSC23CCCCC3)cc1 was read as Mac1 fbg enh -6, CYP2C9 inhib 32, CYP2C9 activ 0.7, CYP2C19 act 0.2, Mac1 fbg inh -3 and CYP2C19 inh 84*.
Screening CCn1c(N)c(C(=O)N2CCOCC2)sc1=S returned Mac1 fbg enh 2, CYP2C9 inhib 11, CYP2C9 activ 0.9, CYP2C19 act 0.9, Mac1 fbg inh 2 and CYP2C19 inh 8.
Cn1ccnc1SCC(=O)Nc1cccc(O)c1 was read as Mac1 fbg enh -1, CYP2C9 inhib 9, CYP2C9 activ 0.9, CYP2C19 act 0.9, Mac1 fbg inh 1 and CYP2C19 inh 6.
`Cc1ccnc(NS(=O)(=O)c2cnc(Cl)c(Br)c2)c1` gave Mac1 fbg enh -2 and Mac1 fbg inh 16.
Screening CC(C)(C)Sc1nc(O)cc(=O)[nH]1 returned Mac1 fbg enh 0, CYP2C9 inhib 5, CYP2C9 activ 1, CYP2C19 act 1, Mac1 fbg inh -12 and CYP2C19 inh -3.
`CC(C)c1nc(N2CCN(C(=O)c3ccco3)CC2)c2c3c(sc2n1)CCCC3` gave CYP2C9 inhib 58*, CYP2C9 activ 0.4, CYP2C19 act 0.6 and CYP2C19 inh 38.
For Cc1cc(C)cc(-n2c(SCC(=O)Nc3cccc(S(=O)(=O)NC4=NCCCCC4)c3)nc3ccccc3c2=O)c1 the results were Mac1 fbg enh -2 and Mac1 fbg inh -17.
Screening CCOc1ccccc1N1CCN(C(=O)c2cc(C)oc2C)CC1 returned Mac1 fbg enh -1, CYP2C9 inhib 27, CYP2C9 activ 0.7, CYP2C19 act 0.3, Mac1 fbg inh 3 and CYP2C19 inh 68*.
Cc1ccc(S(=O)(=O)NC(=O)c2cccn2C)cc1 was read as Mac1 fbg enh 0, CYP2C9 inhib 6, CYP2C9 activ 0.9, CYP2C19 act 1.1, Mac1 fbg inh 12 and CYP2C19 inh -13.
CCCc1cc(=O)[nH]c(SCc2ccccc2)n1 was read as Mac1 fbg enh -3, CYP2C9 inhib 62*, CYP2C9 activ 0.4, CYP2C19 act 0.5, Mac1 fbg inh -10 and CYP2C19 inh 47.
For CCOC(=O)c1[nH]c2ccc(F)cc2c1NC(=O)CN1CCc2cc(OC)c(OC)cc2C1 the results were Mac1 fbg enh 2, CYP2C9 inhib 81*, CYP2C9 activ 0.2, CYP2C19 act 0.3, Mac1 fbg inh 5 and CYP2C19 inh 68*.
